# Rows were chosen to be rich in hits. Some 2.6% of all compounds tested hit in one or more screens of this group.
# AmpC inh no det: blocks E. coli AmpC beta-lactamase in absence of detergent | P00811 | AmpC nitrocefin hydrolysis, absorbance 480 nm, no detergent | Potency, µM (series often up to 28.7 µM), inactives show at the highest dose activity change, negative = inhibition | hit rate 1.8% among 71,000 | AID 585; note: % of control where 0% means no effect
# Target sequence (P00811 whole entry, looked up): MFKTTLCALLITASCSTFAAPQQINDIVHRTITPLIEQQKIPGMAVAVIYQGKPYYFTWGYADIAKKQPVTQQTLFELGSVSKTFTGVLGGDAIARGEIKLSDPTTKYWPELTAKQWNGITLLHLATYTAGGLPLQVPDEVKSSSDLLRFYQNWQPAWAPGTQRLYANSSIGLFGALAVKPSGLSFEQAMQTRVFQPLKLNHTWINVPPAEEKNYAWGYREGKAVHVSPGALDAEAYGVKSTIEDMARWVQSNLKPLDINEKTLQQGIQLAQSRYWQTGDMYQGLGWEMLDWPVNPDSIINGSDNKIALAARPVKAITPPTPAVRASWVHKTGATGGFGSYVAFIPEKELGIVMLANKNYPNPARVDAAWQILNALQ
#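 AmpC in 20 mM phosphate buffer pH 7.0 was preincubated 15 min at room temperature with compounds. Nitrocefin (800 uM stock) was then added and hydrolysis followed at 480 nm every 20 s for 4 min.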
# AmpC inh det: blocks E. coli AmpC beta-lactamase in presence of detergent; Potency, µM (highest dose often 28.7 µM), without a hit: top-dose activity change, negative = inhibition; hit rate 0.09% among 71,000; P00811; purified AmpC, nitrocefin hydrolysis with detergent; active = well fitted curve in the direction sought with a large enough effect; inconclusive = small, poorly fitted or top-dose-only effect; note: % is set by controls: 0 for no effect and ±100 for the full control effect
#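 E. coli AmpC (5.3 nM) in 20 mM phosphate pH 7.0 with 0.01% Triton X-100, preincubated 15 min RT with compound; nitrocefin (2 uL of 800 uM stock) hydrolysis followed by 480 nm absorbance every 20 s over 4 min.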
# Prx2 Sm inh: blocks S. mansoni peroxiredoxin 2 enzymatic activity; S. mansoni Prx2 activity coupled to TGR/GSH (TGR is thioredoxin glutathione reductase), NADPH fluorescence loss, qHTS; Potency, µM; hit rate 0.07% among 65,000
#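 Prx2 inhibition was measured as reduced NADPH consumption when electrons flowed from NADPH through TGR and glutathione to Prx2 and H2O2. Plates were read kinetically over 8 min; enzyme reagents were held at 4 deg C during dispensing.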
# LT uptake inh: anthrax lethal toxin internalization inhibition; Cells, anthrax lethal toxin internalization, FRET ratio (460/530); Potency, µM (series often up to 40 µM), for the others: top-dose activity change, negative = inhibition, most hits filed as inhibitors; AID 912; hit rate 0.67% among 70,000; note: % is set by controls: 0 for no effect and ±100 for the full control effect; nearly all actives have a fitted effect of over 50% in size
# An asterisk follows results filed as active; ? = inconclusive; . = no result given; [ ] = another dose, or the depositor's remark. Unless noted, calls come from the whole dose curve. Potency is the fitted concentration of half-maximal effect.
SMILES,AmpC inh no det,AmpC inh det,Prx2 Sm inh,LT uptake inh
COC(=O)[C@H]1[C@@H]2C[C@H]3c4[nH]c5ccccc5c4CCN3C[C@@H]2CC[C@@H]1O,10%,1%,>57,-7%
C[C@@]12CCC(=O)C=C1CC[C@H]1[C@H]3CC[C@](O)(C(=O)CO)[C@]3(C)CC[C@@H]12,15%,-5%,>57,13%
COc1cc(S(=O)(=O)NCc2ccc3c(c2)OCO3)ccc1Cl,-14%,7%,>57,?
CN[C@H]1[C@H]2[C@H]3CCN2C[C@@H]1O3,6%,1%,>57,?
Clc1nc(NCCc2ccccc2)c2ncn(-c3ccccc3)c2n1,-11%[5.75 µM],0%[5.75 µM],>57,0%[8 µM]
Cc1ccccc1CSc1nnc(C)c(=O)[nH]1,4µM*[single pt active],12%,>57,-10%
O=C1C=C[C@@H](O)[C@H]2[C@@H]3C(=O)N(c4cccc(Oc5ccccc5)c4)C(=O)[C@@H]3CC[C@H]12,.,.,.,0%[8 µM]
N[C@H](C(=O)N[C@@H]1C(=O)N2C(C(=O)O)=C(Cl)CS[C@@H]12)c1ccccc1,-11%[12.8 µM],-6%[12.8 µM],>57,8%[3.58 µM]
C[C@@]12CC[C@H]3[C@@H](CCC4=CC(=O)CC[C@]43C)[C@H]1CCC2=O,17%,-3%,>57,-7%
Cc1ccc(CNc2ccc(N3CCOCC3)cc2)s1,39%,-5%,>57,-12%
O=C1c2ccccc2C(Nc2ccc(S(=O)(=O)N3CCOCC3)cc2)N1c1cccnc1 (configuration not stated),4µM*[single pt active],10%,>57,?
Cn1c(C(=O)Nc2ccc3c(c2)OCCO3)cc2c(=O)n(C)c3ccccc3c21,70%,13%,>57,?
CCCCCC[C@@H]([C@H](C)O)n1cnc2c(N)ncnc21,20%,-2%,>57,-8%
COc1ccc(OC)c(S(=O)(=O)n2ccnc2)c1,8%,12%,>57,10%
N[C@H](Cc1ccc(F)cc1)C(=O)O,1%,-6%,>57,0%
COc1ccc(CNc2ncnc3ccc(-c4ccccc4CN(C)C)cc23)c(OC)c1,96%,8%,>57,?
COc1ccc(OC)c(NC(=O)c2nnn(Cc3ccccc3C)c2N)c1,14%,2%,>57,-16%
CC(=O)Oc1ccc2cc(-c3nc4ccccc4n3C)c(=O)oc2c1,24%,4%,18*,?
O=c1cc(-c2ccc(Cl)c(Cl)c2)[nH][nH]1,13µM*[single pt active],1%,>57,-12%
C[C@H]1CN(S(=O)(=O)c2cccc3cnccc23)CCN1,1%,-2%,>57,9%
CO[C@@H]1CC[C@@]2(C)[C@@H](CC[C@@]3(C)[C@H]2CC=C2[C@H]4CC(C)(C)[C@H](O)[C@@H](OC(C)=O)[C@]4(CO)[C@H](O)C[C@]23C)[C@@]1(C)CO (tested in a mixture with another compound),100%[12.8 µM],-3%[12.8 µM],>57,-7%[3.58 µM]
CCN1CCC[C@@H]1CNC(=O)c1c(OC)ccc(I)c1O,7%,-2%,>57,-13%
COCCNC(=O)c1ccc(CS(=O)(=O)c2ccc(OC)cc2)o1,4µM*[single pt active],11%,>57,-9%
CCOC(=O)N1CCC(NC(=O)CCc2c(C)nc3c(c(C)nn3-c3ccccc3)c2C)CC1,4µM*[single pt active],12%,>57,-10%
O=C(CCN1C(=O)C2C3C=CC(C3)C2C1=O)NCCN1CCCc2ccccc21 (configuration not stated),52%,-2%,>57,3%
SMILES,AmpC inh no det,AmpC inh det,Prx2 Sm inh,LT uptake inh
CCn1cc(C(=O)NCCCOC)c(=O)c2cc(S(=O)(=O)N(C)C)ccc21,3.2µM*[single pt active],13%,>57,-1%
O=C1c2ccccc2C(Nc2ccc(S(=O)(=O)N3CCCCC3)cc2)N1c1ccccn1 (configuration not stated),3.2µM*[single pt active],15%,>57,?
O=C(Cn1c(=O)oc2cc(S(=O)(=O)N3CCCCCC3)ccc21)NC1CCCCCCC1,4µM*[single pt active],9%,>57,-8%
O=C(Cc1ccc2c(c1)OCCO2)c1c(O)cc(O)cc1O,10µM*,-4%,>57,-1%
c1cc(CSSCc2ccncc2)ccn1,-6%[5.75 µM],-2%[5.75 µM],>57,-3%[8 µM]
COc1ccccc1-c1ccc2ncnc(N3CCOCC3)c2c1,133%,7%,>57,?
C=CCn1c2ccccc2c2nnc(SCN3C(=O)c4ccccc4C3=O)nc21,16%,3%,>57,-16%
O=C(Cc1ccccc1)Nc1nc2ccccc2[nH]1,-17%,-5%,>57,-7%
O=C(NCc1ccco1)c1ccc(CS(=O)(=O)c2cccc(C(F)(F)F)c2)o1,26%,-1%,>57,11%
COc1ccccc1N1CCN(c2cc(=O)n(-c3ccc(Br)cc3)c(=O)[nH]2)CC1,16µM*[single pt active],-2%,>57,-10%
COC(=O)[C@H](NC(=O)c1cc(-c2ccccc2)nc2ccccc12)c1ccccc1,34%,-1%,>57,5µM*
CC(C)N(Cc1nc(-c2ccccc2)no1)S(=O)(=O)c1ccccc1,4µM*[single pt active],3%,>57,?
Cc1ccc2oc(=O)c3cc(C(=O)NCc4ccco4)sc3c2c1,4µM*[single pt active],10%,>57,?
Cc1cc(N=Cc2c(O)n(-c3ccc4c(c3)OCO4)c(=O)c3ccccc23)ccn1,111%,9%,>57,7.9µM*
Cc1ccc(S(=O)(=O)O[C@@H]2[C@H]([C@@H]3COC(C)(C)O3)O[C@H]3OC(C)(C)O[C@@H]32)cc1,-11%[5.75 µM],-5%[5.75 µM],>57,-4%[8 µM]
COC(=O)C1=C(C)N(Cc2ccccc2)[C@]23O[C@](C(=O)OC)(C(=O)N2C1c1ccccc1)C(c1ccccc1)C3C(=O)c1ccccc1 (some centres not stated),.,.,.,-11%[8 µM]
N#Cc1c(NC(=O)CSc2ncnc3sccc23)oc(-c2ccco2)c1-c1ccco1,7.9µM*,12%,>57,?
Cc1cccc2cc(C#N)c(SCC(=O)N3CC(=O)Nc4ccccc43)nc12,16µM*[single pt active],-4%,>57,-12%
CCN1CCN(Cc2ccc(NC(=O)Nc3ccccc3OC)cc2)CC1,4µM*[single pt active],19%,>57,?
O=C(O)c1c[nH]c2c(ccc3[nH]cc(C(=O)O)c(=O)c32)c1=O,8%[5.75 µM],-1%[5.75 µM],>57,-5%[8 µM]
Cc1ccc(C)c(S(=O)(=O)Nc2ccccc2C(=O)Nc2cc(C)on2)c1,6.3µM*,-4%,>57,?
COc1ccc(NC(=O)NCCCN2CCCCC2C)cc1 (configuration not stated),-7%,-1%,>57,1%
COc1ccc(NC(=O)Cn2nc(C(F)(F)F)c3c2CCCC3)c(OC)c1,52%,-7%,>57,13µM*
O[C@@H](c1cc([C@@]23C[C@H]4CC[C@@H]2C[C@H](C4)C3)nc2c(Cl)cc(Cl)cc12)[C@@H]1CCCCN1,12%[5.75 µM],-3%[5.75 µM],>57,-11%[8 µM]

# Screening results deposited in PubChem by National Center for Advancing Translational Sciences (NCATS).
